High-throughput results (PubChem)
Rows were chosen to be rich in hits. Some 18% of all compounds tested hit in one or more screens of this group.
TDP1 block = TDP1 (human) enzyme inhibition. actives 0.28% (n = 350,000). recombinant TDP1, AlphaScreen DNA substrate cleavage. Q9NUW8. Potency, µM (titrated, usually from 130 µM), for the others: at the top dose activity change, negative = inhibition, most hits filed as inhibitors; note: potency is the fitted concentration of half-maximal effect; nearly all actives have a fitted effect of over 40% in size
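Compounds were preincubated with Tdp1 (1 nM final) for 15 min at room temperature before substrate (15 nM final) started a 5 min reaction; beads (10 ug/ml final) were then added for 10 min before AlphaScreen detection.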
Six1-Eya2 inh = inhibitors of human Six1/Eya2 interaction. Q15475+O00167. AlphaScreen GST-Six1/His-Eya2 binding, biochemical; stronger effect = lower value. activity change, % (no concentration beside the values). actives 0.56% (n = 360,000). AID 651725; in the data active = activity change below about -65%; inconclusive = mostly about -30% to -63%
Target sequence (O00167 whole entry, looked up): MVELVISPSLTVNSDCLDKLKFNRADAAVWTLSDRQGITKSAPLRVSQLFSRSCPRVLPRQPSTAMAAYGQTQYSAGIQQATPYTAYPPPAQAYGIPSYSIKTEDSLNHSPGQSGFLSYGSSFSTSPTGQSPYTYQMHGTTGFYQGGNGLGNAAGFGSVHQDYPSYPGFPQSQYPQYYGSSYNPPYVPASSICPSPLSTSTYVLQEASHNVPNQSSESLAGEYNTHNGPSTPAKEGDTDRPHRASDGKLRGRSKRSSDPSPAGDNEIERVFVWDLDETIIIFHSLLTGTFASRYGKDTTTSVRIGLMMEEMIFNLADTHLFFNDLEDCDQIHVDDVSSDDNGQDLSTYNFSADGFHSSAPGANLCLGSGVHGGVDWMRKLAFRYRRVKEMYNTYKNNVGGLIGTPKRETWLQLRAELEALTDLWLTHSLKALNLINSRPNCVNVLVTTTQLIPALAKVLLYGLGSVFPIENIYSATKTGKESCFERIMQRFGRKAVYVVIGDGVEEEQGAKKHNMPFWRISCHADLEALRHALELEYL
Target sequence (Q15475 whole entry, looked up): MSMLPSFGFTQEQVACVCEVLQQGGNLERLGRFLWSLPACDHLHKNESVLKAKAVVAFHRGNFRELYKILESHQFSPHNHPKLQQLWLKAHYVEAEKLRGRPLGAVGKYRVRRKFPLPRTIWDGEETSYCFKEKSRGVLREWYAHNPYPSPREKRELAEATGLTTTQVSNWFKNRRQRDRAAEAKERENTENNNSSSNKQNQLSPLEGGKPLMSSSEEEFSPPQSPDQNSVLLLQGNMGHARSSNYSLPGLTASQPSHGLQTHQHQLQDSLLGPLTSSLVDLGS
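Six1/Eya2 binding was read as AlphaScreen signal after compounds were pinned into GST-Six1 plus His-tagged Eya2 (5X stock 250/500 nM) in pH 8.0 Tris/NaCl/TCEP buffer, beads added, then incubated 1 h, 37 C, dark.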
TDP1 cell noCPT = qHTS for Inhibitors of human tyrosyl-DNA phosphodiesterase 1 (TDP1): qHTS in cells in absence of CPT | Potency, µM (series often up to 46.2 µM), without a hit: top-dose activity change, negative = growth inhibition, hits mostly inhibitors | AID 686978, 2013 | actives 15% (n = 420,000) | DT40 Tdp1-/- hTDP1 cells, no CPT, ATP luminescence, 48 h; note: potency is the fitted concentration of half-maximal effect; nearly all actives have a fitted effect of over 55% in size
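Seeded 400 DT40-hTDP1 cells/well (vehicle DMSO, no 20 nM CPT); pinned compounds; ≥48 hr at 37 °C; CellTiter-Glo luminescence as viability measure.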
CtBP-E1A inh = blocks the CtBP interaction with E1A; actives 0.49% (n = 340,000); activity change, % (concentration not given with the values); AlphaScreen GST-E1A/His-CtBP binding, 1536-well; stronger effect = lower value; in the data active = activity change below about -65%; inconclusive = mostly about -30% to -63%
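Homogeneous bead-based format: GST-tagged E1A captured on glutathione donor beads, His-tagged CtBP on nickel acceptor beads; compounds precede bead addition by 2 h at 37 °C.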
IL-1B inflam inh = blocks inflammasome-driven IL-1 beta release. actives 4.7% (n = 360,000). THP-1 LPS/ATP IL-1B secretion, AlphaLISA, 16 h; stronger effect = lower value. activity change, % at 57.5 µM; in the data active = activity change below about -50%; inconclusive = mostly about -30% to -49%
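THP-1 cells pretreated 1 hr with compounds (up to 57.5 uM final), then stimulated with LPS (250 ng/mL final) plus ATP (1.25 mM final); secreted IL-1B measured by AlphaLISA after 16 hr, decreased signal indicating inhibition.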
TDP1 cell CPT = growth inhibition of DT40 Tdp1-/-;hTDP1 cells with camptothecin (screen for TDP1 inhibitors) | actives 12% (n = 420,000) | Potency, µM (titrated, usually from 46.2 µM), for the others: at the highest dose activity change, negative = growth inhibition, actives largely listed as inhibitors | chicken DT40 Tdp1-/-;hTDP1 cells + 20 nM CPT, ATP luminescence, 48 h; note: potency is the fitted concentration of half-maximal effect; nearly all actives have a fitted effect of over 55% in size
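Chicken DT40 Tdp1-/- cells stably complemented with human TDP1 were seeded at 400 cells/well in medium containing 20 nM camptothecin, exposed to pin-transferred compounds, and grown at 37 °C for at least 48 hr. Viability was read as ATP luminescence.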
* = called active by the depositor; ? = inconclusive; / = not tested or not shown; [ ] = another dose, or the depositor's remark. Unless noted, calls come from the whole dose curve; as a rule, active = well fitted curve in the direction sought with a large enough effect; inconclusive = small, poorly fitted or top-dose-only effect, or another doubt; inactive = no such curve, though single readings can be large; an effect the other way counts as inactive or inconclusive. % is set by controls: 0 for no effect and ±100 for the full control effect.

SMILES	TDP1 block	Six1-Eya2 inh	TDP1 cell noCPT	CtBP-E1A inh	IL-1B inflam inh	TDP1 cell CPT
Cc1ccccc1/C=N/N1C(=O)CSC1=S	/	-23.2	-20.1%	/	-4.6	-13.8%
O=C(CCCCCCC(=O)Nc1ccccc1)NO	/	/	0.596µM*	/	/	0.422µM*
COc1ccccc1/C=C1/C(=O)ON=C1C	/	2.0	?	-3.3	-20.9	?
Nc1ncnc2c1ncn2[C@@H]1O[C@H](CNCc2cccc(C#Cc3ccccc3)c2)[C@@H](O)[C@H]1O	1.6%[56.1 µM]	-0.7	?	0.0	-4.0	14.6µM*
COc1ccc(C(=O)Nc2cccc(/C(C)=N\NC(=O)c3ccoc3C)c2)cc1OC	5.5%	-10.5	?	-18.3	-50.4*	?
O=C(c1cc(-c2cccs2)nn1-c1ccccc1)N1CCN(S(=O)(=O)c2ccccc2)CC1	0.0%	20.9	18.4µM*	12.1	-14.1	?
O=C(NNC(=O)c1ccc(NC(=O)c2ccccc2)cc1)c1ccc(F)cc1	/	0.2	10.5%	0.5	0.5	29.8%
COc1ccc(C(=O)Nn2cc3c(c2-c2ccccc2)c(=O)n(C)c(=O)n3C)cc1	3.3%	-2.7	-5.3%	3.8	0.1	-26.7%
Cc1ccc(NC(=O)C(=O)NCC(c2ccc3c(c2)OCO3)N2CCOCC2)cc1C (configuration not stated)	-2.2%	/	14.9%	/	/	13.6%
S=C(NCCc1ccccn1)Nc1ccccc1	7.5%	7.4	-11.9%	-2.4	-13.9	-20.9%
Cc1cccc(-c2cc3nc(C)cc(NCCCN(C)C)n3n2)c1	3.3%	-2.3	?	0.1	-100.6*	?
CC(C)Oc1ccc(/C=N/NC(=O)C2CCCN2S(=O)(=O)c2ccc(Cl)cc2)cc1 (configuration not stated)	6.1%	-12.9	20.6µM*	-0.2	-1.4	?
CSCCC(=O)N1CCCC(CO)(CCCc2ccccc2)C1 (configuration not stated)	/	-0.3	?	3.4	13.1	-8.9%
CCOC(=O)[C@]12CCC=C1N(Cc1ccccc1)C(=O)[C@H](CC(=O)N1CCSCC1)C2	/	0.6	-6.3%	1.5	13.2	-25.2%
CCC(=O)Nc1ccc2c(c1)nc(CCN1CCC(C)CC1)n2C	/	25.7	18.5%	5.4	-11.2	-10.1%
Cc1cccc2cc(CN(Cc3ccco3)C(c3nnnn3CCc3ccccc3)C(C)C)c(=O)[nH]c12 (configuration not stated)	6.3%	-8.6	14.6µM*	-6.7	0.0	?
O=C(CCl)N(c1ccccc1)C1CCCCC1	-3.5%	-0.6	2.91µM*	-3.3	-101.2*	2.59µM*
CCOc1ccc(N(CC(=O)Nc2ccc(C)c(C)c2)S(=O)(=O)c2c(C)noc2C)cc1	5.2%	7.4	10.3µM*	-2.3	-24.0	9.2µM*
CCOc1c2ccc(C(=O)NCc3ccco3)cc2nn1CC	-0.5%	-3.2	-4.6%	-1.0	7.7	-2.5%
O=C1NC[C@H](c2ccccc2)OC(=O)[C@H](Cc2ccc(F)cc2)CC/C=C/C[C@@H]1CC(=O)N(CCO)Cc1ccccc1	2.3%	-4.9	10.3µM*	0.8	0.0	9.2µM*
O=C(CCNC(=O)c1ccccc1Cl)Nc1nc2ccccc2[nH]1	0.1%	2.7	-12.8%	14.3	5.9	-1.5%
CC(C)COC(=O)NCC12C=CC(O1)C1C(=O)N(c3ccc(Cl)cc3)C(=O)C12 (configuration not stated)	6.8%	-6.0	18.4µM*	6.6	-19.0	16.4µM*
COc1ccc(CNC(=O)C(C)n2ccc3cc(S(=O)(=O)N4CCCCCC4)ccc32)cc1 (configuration not stated)	0.2%	-1.7	?	-2.3	?	?
C/C(=N/Nc1ccc(F)cc1)c1ccc(Cl)s1	8.3%	-2.3	0.0%	0.3	6.8	-1.7%
CC(C)Oc1cccc(C(=O)C2CCCN(Cc3cnn(C(C)C)c3)C2)c1 (configuration not stated)	-5.6%	4.0	?	-1.0	-2.2	?
SMILES	TDP1 block	Six1-Eya2 inh	TDP1 cell noCPT	CtBP-E1A inh	IL-1B inflam inh	TDP1 cell CPT
COC(=O)c1cc(C(=O)OC)cc(N2C(=O)CC(NNC(=O)c3ccc(C)cc3)C2=O)c1 (configuration not stated)	-2.7%	-5.3	-7.1%	1.2	22.3	-18.0%
COc1ccc(NC2CCCN(C(=O)CCn3cccn3)C2)cc1 (configuration not stated)	2.8%	-2.9	5.8%	-2.3	9.8	9.9%
CCOc1ccccc1C(=O)NC1CC2CCCC(C1)N2C1CC1 (configuration not stated)	-1.0%	-1.1	-24.1%	3.6	22.2	-26.1%
Cc1ccc(C(=O)Oc2ccc3c(c2)ncn3C)cc1	6.8%	-0.2	0.1%	7.1	3.8	-0.6%
CCCCCCn1c(CN2CCCCC2CC)nc2c1c(=O)n(C)c(=O)n2C (configuration not stated)	-2.1%	0.9	13µM*	-21.5	23.4	23.1µM*
COc1ccc(NC(=S)NCCc2ccc(F)cc2)c(OC)c1	0.0%	-5.7	-17.3%	3.2	-8.6	-11.7%
O=C(c1ccc(-c2ccccc2)cc1)C1CCCN(C(=O)Cn2cncn2)C1 (configuration not stated)	/	10.1	?	0.0	16.5	?
NC(=O)CSC1=N/C(=C\c2ccco2)C(=O)N1c1ccc(OC(F)F)cc1	-2.5%	-10.6	13µM*	-11.3	-9.2	?
COc1ccc(COC(=O)c2cc(S(=O)(=O)N3CCCCC3)ccc2N2CCOCC2)cc1	/	-5.6	16.4µM*	2.9	-2.9	18.4µM*
CCOc1ccc(C(=O)Nc2cccc(C(=O)O)c2)cc1Cl	0.0%	3.6	?	-6.0	-9.1	-11.5%
CCc1nc2ccc(C(=O)Nc3cccc(NS(C)(=O)=O)c3)cn2c1N(C)Cc1nccn1C	/	-10.9	-22.2%	-4.4	2.6	2.2%
O=C(O)c1cc2c(cn1)[nH]c1ccccc12	/	-78.6*	-9.6%	-93.3*	13.0	2.1%
CCOC(=O)/C=C/C(=O)Nc1cc(S(=O)(=O)Nc2ccc(OC)cc2)ccc1N1CCOCC1	2.9%[0.505 µM]	5.0	5.17µM*	-2.1	-107.0*	5.8µM*
